Hits are enriched below; roughly 0.89% of the tested compounds scored in any of these assays.
CBFb RUNX1 block = qHTS Assay for Compounds Blocking the Interaction Between CBF-beta and RUNX1 for the Treatment of Acute Myeloid Leukemia; AlphaScreen CBFb-His/RUNX1-biotin binding, biochemical; Potency, µM (series often up to 59.8 µM), for inactives: at the highest dose activity, negative = inhibition, most hits filed as inhibitors; AID 1477, 2009; 230,000 tested, under 10 active; Runt-related transcription factor 1 (Homo sapiens) + Core-binding factor subunit beta …; note: % of control where 0% means no effect
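Read-out: AlphaScreen. Format: His-CBF-beta with biotinylated RUNX1 (30 nM each) preincubated 20 min, compound 15 min, Ni-chelate plus streptavidin beads 90 min; room temperature throughout.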
Eya2 phos inh = qHTS Assay for Inhibitors of the Phosphatase Activity of Eya2; Protein phosphatase EYA2 (Homo sapiens), O00167; recombinant Eya2, OMFP fluorescence dephosphorylation (OMFP is methylfluorescein phosphate); Potency, µM (doses to about 76.9 µM), without a hit: at the highest dose activity, negative = inhibition, most hits filed as inhibitors; 330,000 tested, 0.006% active; AID 488837, 2010; note: potency is the fitted concentration of half-maximal effect; % is set by controls: 0 for no effect and ±100 for the full control effect
Target sequence (O00167 whole entry, looked up): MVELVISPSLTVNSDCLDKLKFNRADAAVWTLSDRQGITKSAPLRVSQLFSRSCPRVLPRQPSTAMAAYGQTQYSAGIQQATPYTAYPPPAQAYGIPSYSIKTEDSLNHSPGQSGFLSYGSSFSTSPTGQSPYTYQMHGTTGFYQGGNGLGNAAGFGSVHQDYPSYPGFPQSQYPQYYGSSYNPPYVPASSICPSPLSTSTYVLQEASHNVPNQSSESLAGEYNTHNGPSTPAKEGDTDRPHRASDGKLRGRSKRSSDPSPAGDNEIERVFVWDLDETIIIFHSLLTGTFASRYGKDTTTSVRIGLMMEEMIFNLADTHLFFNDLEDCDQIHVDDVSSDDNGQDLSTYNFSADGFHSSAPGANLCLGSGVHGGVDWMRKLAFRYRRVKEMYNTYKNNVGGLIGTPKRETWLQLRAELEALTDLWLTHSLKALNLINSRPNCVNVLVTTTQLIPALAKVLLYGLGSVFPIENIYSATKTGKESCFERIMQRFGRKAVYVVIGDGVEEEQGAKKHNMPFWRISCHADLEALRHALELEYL
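Eya2 protein (added as 0.2 uM solution) was preincubated with compound for 10 min at ambient temperature in 50 mM HEPES pH 7.5, 50 mM NaCl, 5 uM MgCl2, 0.05% BSA, 1 mM DTT. OMFP (added at 50 uM) then reacted 10 min; fluorescence read at 485/525 nm.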
CtBP-E1A inh = qHTS Assay for Inhibitors of the CtBP/E1A Interaction | CtBP / adenovirus E1A interaction (AlphaScreen) | activity change, % (concentration not given with the values) | 340,000 tested, 0.49% active | AlphaScreen GST-E1A/His-CtBP binding, 1536-well; hits give low values; in the data active = activity change below about -65%; inconclusive = mostly about -30% to -63%; note: % is set by controls: 0 for no effect and ±100 for the full control effect
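In 5 uL wells, 23 nL compound meets equimolar GST-E1A and His-CtBP (5X stock 125 nM each) for 2 h, 37 °C. Beads (5X, 50 ug/mL) then 1 h, 37 °C, dark.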
L3MBTL1 inh = qHTS Assay for the Inhibitors of L3MBTL1; AlphaScreen L3MBTL1–H3K9me1 peptide binding; Potency, µM (highest dose often 57.1 µM), inactives show at the top dose activity, negative = inhibition, most hits filed as inhibitors; 230,000 tested, 0.66% active; note: potency is the fitted concentration of half-maximal effect; % is set by controls: 0 for no effect and ±100 for the full control effect; nearly all actives have a fitted effect of over 60% in size
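L3MBTL1 50 nM + b-AHA-H3(1-15)K9me1 75 nM, 30 min RT; compound added, 30 min RT; streptavidin donor/Ni-chelate acceptor beads 10 ug/mL each final, 30 min RT dark; AlphaScreen read.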
MBNL1 CUG block = qHTS Assay for Inhibitors of MBNL1-poly(CUG) RNA binding; Muscleblind-like protein 1 (Homo sapiens), Q9NR56; TR-FRET MBNL1-His/biotin-(CUG)12 binding, 665/545 ratio; Potency, µM (highest dose often 57.5 µM), for the others: at the highest dose activity change, negative = inhibition, usual class: inhibitors; 280,000 tested, 0.036% active; AID 2675, 2010; active = well fitted inhibition curve with a large enough effect in the signal ratio, with a control signal flat, not every such curve was filed as active; inconclusive = small, poorly fitted or top-dose-only effect, or effect the other way, or a change in a side signal; inactive = no such curve, though single readings can be large or run the other way; the % refers to the signal ratio; note: potency is the fitted concentration of half-maximal effect; % is set by controls: 0 for no effect and ±100 for the full control effect
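Compound titration spanned 92 nM–58 uM against the MBNL1-His/biotin-(CUG)12 complex. After 60 min at room temperature with 5 nM streptavidin-XL665 and 0.055 ng/ul terbium anti-His, ratiometric 665/545 nm emission (Ex 340 nm) normalized to controls.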
Six1-Eya2 inh = qHTS Assay for Inhibitors of the Six1/Eya2 Interaction; activity change, % (no concentration beside the values); AlphaScreen GST-Six1/His-Eya2 binding, biochemical; hits give low values; Homeobox protein SIX1 (Homo sapiens) + Protein phosphatase EYA2 (Homo sapiens), …; 360,000 tested, 0.56% active; in the data active = activity change below about -65%; inconclusive = mostly about -30% to -63%; note: % is set by controls: 0 for no effect and ±100 for the full control effect
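Homogeneous AlphaScreen proximity assay pairing GST-Six1 with His-tagged Eya2 (added as 5X mix: 250 nM and 500 nM) in 50 mM Tris pH 8.0, 300 mM NaCl, 1 mM TCEP. Glutathione donor and nickel acceptor beads; 1 h, 37 °C, dark.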
Active calls of the source: *; ? = inconclusive; . = no result given; [ ] = remark or other dose. Unless noted, calls come from the whole dose curve; as a rule, active = well fitted curve in the direction sought with a large enough effect; inconclusive = small, poorly fitted or top-dose-only effect, or another doubt; inactive = no such curve, though single readings can be large; an effect the other way counts as inactive or inconclusive.

SMILES	CBFb RUNX1 block	Eya2 phos inh	CtBP-E1A inh	L3MBTL1 inh	MBNL1 CUG block	Six1-Eya2 inh
Cc1nn(CC(=O)N/N=C/c2cccs2)c(C)c1[N+](=O)[O-]	5%	0%	-6	-2%	8%	-5
Cc1cccc(NC(=O)C2CCCN2S(=O)(=O)c2cccc3cccnc23)c1 (stereo not drawn)	1%	5%	.	.	-6%	.
COc1cccc(-n2c(SCc3cc(=O)oc4cc(O)c(O)cc34)nc3ccccc3c2=O)c1	.	4%	-2	32µM*	16%	-24
CCOC(=O)C1=C(C)N=c2s/c(=C/c3cccc([N+](=O)[O-])c3O)c(=O)n2C1c1cc(OC)c(OC)c(OC)c1 (stereo not drawn)	.	-5%	-80*	.	?	-70*
CN(C)/C=C/C(=O)c1ccc(-n2cccc2)cc1	-3%	-1%	-7	-13%	23%	-5
Oc1cccc(/C=N/Nc2ccc(Cl)nn2)c1	.	10%	-18	.	?	-13
O=C(c1ccccc1O)N1CCOCC1	3%	11%	11	4%	-3%	3
O=C(NNC(=O)c1cc(S(=O)(=O)N2CCOCC2)c(Cl)cc1Cl)c1ccccc1F	.	-2%	-87*	5%	.	-66*
COc1ccc(S(=O)(=O)Nc2ccccc2C(N)=O)cc1OC	4%	-1%	7	0%	-9%	1
CC(=O)N/N=C/c1cc(C(C)(C)C)cc(/C=N/NC(C)=O)c1O	-30%	7%	-88*	-11%	27%	-76*
Cc1ccc(SC[C@H](C)CN2CCC(NC(=O)OCc3ccccc3)CCC2=O)cc1 (stereo partly drawn)	.	.	0	.	.	-2
O=C(Nc1ccccc1F)c1ccc(O)c2ncccc12	.	-4%	.	28µM*	.	.
O=C(O)C1C2CCC(C2)C1C(=O)NCc1ccco1 (stereo not drawn)	3%	-9%	-1	-3%	-22%	0
O=C(/C=C/c1ccccc1)Oc1ccc(C(=S)N2CCOCC2)cc1	-2%	-14%	.	.	5%	?
O=C(Nc1ccc(Br)cc1)c1cccc(-n2cnnn2)c1	.	15%	0	.	5%	-4
N#Cc1ccc(Oc2cccc3cccnc23)c([N+](=O)[O-])c1	.	-1%	-27	.	?	-6
O=C(COC(=O)c1ccc2c(c1)OCCO2)NCCC1=CCCCC1	7%	-6%	-1	12%	6%	-71*
O=C(NCCC1=CCCCC1)C(=O)NCc1ccccc1	-5%	-3%	4	-17%	.	-5
Cc1cccc(N2NC(=O)/C(=C/c3ccc(-c4ccc(Cl)c(C(=O)O)c4)o3)C2=O)c1	?	14%	4	.	2%	-15
c1ccc(CNc2nc(-c3ccccc3)nc3ccccc23)cc1	.	-6%	6	2%[2.29 µM]	5%	1
C=CCC[C@@H](CCCCC)OC(=O)/C=C/[C@H](O)[C@@H](O)C[C@H](O)CC=C	.	.	-21	.	.	7
COCCNc1nnc(Cc2ccc(OC)c(OC)c2)c(=O)[nH]1	.	3%	0	.	-7%	4
CSCC[C@H](NC(=O)N1C[C@H]2C[C@@H](C1)c1cccc(=O)n1C2)C(=O)Nc1ccc(NC(C)=O)cc1	.	6%	-19	8%	-2%	5
O=C(Oc1cccc2cccnc12)c1cccc([N+](=O)[O-])c1	7%	-10%	-75*	?	21%	-69*
CCc1cc(=O)oc2cc(C)c(CN3CCCC3)c(O)c12	.	0%	-7	4µM*	-18%	?
SMILES	CBFb RUNX1 block	Eya2 phos inh	CtBP-E1A inh	L3MBTL1 inh	MBNL1 CUG block	Six1-Eya2 inh
Cc1ccc(NC(=O)CN2C(=O)S/C(=C/c3ccc(-c4cc(C(=O)O)ccc4C)o3)C2=O)cc1C	?	-22%	-9	.	-7%	-12
CC(C)COc1cccc(C(=O)NC(=S)NCc2cccnc2)c1	-6%	-3%	5	-10%	-10%	-8
Cc1ccc(-c2nn3c(C)nnc3s2)cc1NC(=O)c1ccc(-c2ccc(Cl)cc2Cl)o1	-3%	-7%	3	7%	-1%	-1
Cc1nc2ccccc2c(=O)n1/N=C/c1c(O)ccc2ccccc12	-8%	?	?	22µM*	5%	-27
COc1cccc(/C=N/NC(=O)c2cc3c(OC)ccc(OC)c3[nH]2)c1O	.	4%	.	.	3%	-68*
Oc1c(C(Nc2cccc(C(F)(F)F)c2)c2cccnc2)ccc2cccnc12 (stereo not drawn)	.	2%	-86*	?	.	-82*
O=Nc1c(-c2c(O)[nH]c3cc(Br)ccc23)[nH]c2ccccc12	.	-11%	?	.	?	-71*
O=[N+]([O-])c1ccc(O)c(/C=N/Nc2nn[nH]n2)c1	-7%	-4%	?	14µM*	?	-74*
COc1ccc(C(NC(=O)c2cccnc2)c2cc(Cl)c3cccnc3c2O)cc1OC (stereo not drawn)	-30%	4%	-92*	?	10%	-91*
NS(=O)(=O)c1ccc(N=Nc2ccc(O)c3ncccc23)cc1	.	-14%	.	.	?	-97*
COc1ccc(-c2nn(-c3ccccc3)cc2/C=C2/SC(=S)N(CCC(=O)O)C2=O)cc1	.	-11%	-8	.	5%	-16
C#CCOCCOCCOCCNc1nc(N2CCN(C(=O)CCCCCCCCCCNC(=O)[C@H]([C@@H](C)CC)n3cc(CCCCCN)nn3)CC2)nc(N2CCN(C(=O)CCCCCCCCCCNC(=O)[C@@H]([C@H](C)CC)n3cc(CCCCCN)nn3)CC2)n1	.	28µM*	.	-10%	.	.
CCc1cc(=O)oc2cc(C)c(CN3CCCCC3)c(O)c12	.	-3%	11	13µM*	-3%	-29
O=C(N/N=C/c1cccc([N+](=O)[O-])c1O)c1cccs1	?	-6%	7	?	?	-91*
CN(CC1CCCN(CCc2ccc(Cl)cc2)C1)C(=O)c1ccco1 (stereo not drawn)	.	.	2	.	.	-1
Cc1c(Cl)cccc1NS(=O)(=O)c1ccc2c(c1)C1C=CCC1C(c1ccc(C(=O)O)cc1)N2 (stereo not drawn)	.	-5%	-2	7.9µM*	7%	?
Cc1[nH]c2c(C)cccc2c1CCNC(=O)c1ccc2c(c1[N+](=O)[O-])C(=O)c1ccccc1C2=O	-19%	-13%	-92*	-10%	?	-65*
O=[N+]([O-])c1ccc(O)c(/C=N/Nc2ccc(Cl)nn2)c1	-23%	-4%	-91*	?	?	-82*
